# According to PubChem BioAssay (EPA / NIEHS):
# The source made the active and inactive calls. How the source made its calls: active means hit-call score of the fitted dose curve at least 0.9, where 1 is the maximum; inactive means score below 0.9.
# Legend:
# Conditions in all cases: mRNA level, 48 h; actives raise or lower the signal
# BCL2L11 (gene 10018) = assay: LTEA_HepaRG_BCL2L11: Life Technologies and Expression Analysis (LTEA) Assay for Bcl-2 (BCL2L11) gene using HepaRG (AID 2283473)
# Method in brief: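 Read-out is BCL2L11 transcript level by qRT-PCR, normalized to three housekeeping genes and fitted bidirectionally against 0.5% DMSO vehicle. HepaRG cells received chemicals for 48 h in serum-free induction medium, 100 uM down in half-log dilutions.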
# [1] = read-out: Apolipoprotein A-V (APOA5) gene, APOA5 (gene 116519); assay: LTEA_HepaRG_APOA5: Life Technologies and Expression Analysis (LTEA) Assay for Apolipoprotein A-V (APOA5) gene using HepaRG (AID 2283474)
# Method in brief: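 Readout is APOA5 transcript level by qRT-PCR on Fluidigm dynamic arrays, normalized to three housekeeping genes. HepaRG cultures received chemicals for 48 h at up to 100 uM (half-log steps, 0.5% DMSO), with gain or loss scored relative to DMSO.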
# [2] = read-out: Apoptosis regulator Bcl-2 (Homo sapiens) (UniProt P10415); assay: LTEA_HepaRG_BCL2: Life Technologies and Expression Analysis (LTEA) Assay for Bcl-2 gene using HepaRG (AID 2283475)
# Method in brief: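 Differentiated human HepaRG cells in serum-free induction medium exposed 48 h, in duplicate, to 8-point half-log series from 100 uM in 0.5% DMSO. BCL2 mRNA by qRT-PCR (TaqMan/Fluidigm), normalized to ACTB, GAPDH, POLR2A; bidirectional fit against DMSO.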
# [3] = read-out: Bcl-2 (BID) gene, BID (gene 637); assay: LTEA_HepaRG_BID: Life Technologies and Expression Analysis (LTEA) Assay for Bcl-2 (BID) gene using HepaRG (AID 2283476)
# Method in brief: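 Gene expression by qRT-PCR in HepaRG cells after 48 h exposure, duplicate wells, eight half-log concentrations topping at 100 uM in 0.5% DMSO. Normalized to ACTB, GAPDH, POLR2A; bidirectional fitting relative to DMSO.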
# Caspase-3 (Homo sapiens) = Caspase-3 (Homo sapiens) (UniProt P42574); assay: LTEA_HepaRG_CASP3: Life Technologies and Expression Analysis (LTEA) Assay for cysteine-aspartic acid protease (CASP3) using HepaRG (AID 2283477)
# Sequence of Caspase-3 (Homo sapiens) (P42574 whole entry, looked up): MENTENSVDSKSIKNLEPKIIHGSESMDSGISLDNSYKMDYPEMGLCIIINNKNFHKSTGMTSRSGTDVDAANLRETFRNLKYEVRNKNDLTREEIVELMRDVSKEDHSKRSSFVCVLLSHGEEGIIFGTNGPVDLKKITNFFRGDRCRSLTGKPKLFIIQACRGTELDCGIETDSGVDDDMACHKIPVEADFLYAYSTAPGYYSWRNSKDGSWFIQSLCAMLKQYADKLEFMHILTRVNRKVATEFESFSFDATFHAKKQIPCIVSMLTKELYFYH
# Method in brief: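 Read-out is CASP3 mRNA level by TaqMan qRT-PCR in human HepaRG cells after 48 h chemical exposure. Eight half-log concentrations topping at 100 uM were tested in 0.5% DMSO; gain or loss was fitted relative to DMSO.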
# [4] = read-out: Cytochrome P450 (CYP24A1), CYP24A1 (gene 1591); assay: LTEA_HepaRG_CYP24A1: Life Technologies and Expression Analysis (LTEA) Assay for Cytochrome P450 (CYP24A1) using HepaRG (AID 2283478)
# Method in brief: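 HepaRG, 48 h chemical exposure, 8-pt half-log CRC from 100 uM, 0.5% DMSO vehicle, duplicates. Endpoint: CYP24A1 mRNA by Fluidigm TaqMan qRT-PCR, normalized ACTB/GAPDH/POLR2A; gain/loss fit vs DMSO.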
# [5] = read-out: cysteine-aspartic acid protease (CASP8), CASP8 (gene 841); assay: LTEA_HepaRG_CASP8: Life Technologies and Expression Analysis (LTEA) Assay for cysteine-aspartic acid protease (CASP8) using HepaRG (AID 2283480)
# Method in brief: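 HepaRG, 48 h exposure, duplicate wells; 8 conc, half-log from 100 uM, 0.5% DMSO. Serum-free induction medium. CASP8 mRNA by TaqMan qRT-PCR, norm. ACTB/GAPDH/POLR2A; gain/loss fitted vs DMSO.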
# [6] = read-out: Cytochrome P450 (CYP2B6), CYP2B6 (gene 1555); assay: LTEA_HepaRG_CYP2B6: Life Technologies and Expression Analysis (LTEA) Assay for Cytochrome P450 (CYP2B6) using HepaRG (AID 2283481)
# Method in brief: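 HepaRG cells plated 48 h, switched to serum-free induction medium, then dosed 48 h (8 points, half-log from 100 uM, 0.5% DMSO). RNA isolated; CYP2B6 expression measured by qRT-PCR; gain or loss fitted relative to DMSO.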
# [7] = read-out: Cytochrome P450 2C19 (Homo sapiens) (UniProt P33261); assay: LTEA_HepaRG_CYP2C19: Life Technologies and Expression Analysis (LTEA) Assay for CYP2C19 using HepaRG (AID 2283482)
# Method in brief: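 Transcript levels of CYP2C19 were quantified by qRT-PCR after HepaRG cells were treated for 48 hours with test chemicals up to 100 uM (eight half-log concentrations, 0.5% DMSO vehicle). Gain or loss of signal was fitted relative to DMSO.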
# CYP2C8 (gene 1558) = assay: LTEA_HepaRG_CYP2C8: Life Technologies and Expression Analysis (LTEA) Assay for CYP2C8 using HepaRG (AID 2283483)
# Method in brief: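 CYP2C8 mRNA induction or loss, by qRT-PCR normalized to ACTB/GAPDH/POLR2A, is read in HepaRG cells after 48 h treatment. Concentrations run from 100 uM down in half-log dilutions, with 0.5% DMSO as vehicle and baseline.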
# CYP2C9 (gene 1559) = assay: LTEA_HepaRG_CYP2C9: Life Technologies and Expression Analysis (LTEA) Assay for CYP2C9 using HepaRG (AID 2283484)
# Method in brief: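 Cells plated 48 h, switched to serum-free induction medium, then treated in duplicate for 48 h at eight concentrations (max 100 uM, 0.5% DMSO). RNA then analysed by qRT-PCR for CYP2C9; curves fitted in both directions relative to DMSO.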
# CYP2E1 (gene 1571) = assay: LTEA_HepaRG_CYP2E1: Life Technologies and Expression Analysis (LTEA) Assay for CYP2E1 using HepaRG (AID 2283485)
# Method in brief: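 HepaRG cells, plated 48 h, then exposed 48 h in serum-free induction medium to eight half-log concentrations from 100 uM in 0.5% DMSO, duplicate. CYP2E1 mRNA by qRT-PCR, normalized to ACTB/GAPDH/POLR2A; bidirectional fit versus DMSO.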
# CYP4A11 (gene 1579) = assay: LTEA_HepaRG_CYP4A11: Life Technologies and Expression Analysis (LTEA) Assay for CYP4A11 using HepaRG (AID 2283486)
# Method in brief: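 HepaRG, 48 h chem exposure, 8 conc (100 uM top, half-log), 0.5% DMSO vehicle; qRT-PCR readout, housekeeping-gene normalized; bidirectional curve fit vs DMSO baseline.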
# [8] = read-out: Cytochrome P450 3A4 (Homo sapiens) (UniProt P08684); assay: LTEA_HepaRG_CYP3A4: Life Technologies and Expression Analysis (LTEA) Assay for CYP3A4 using HepaRG (AID 2283487)
# Method in brief: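 Differentiated HepaRG cells in serum-free induction medium exposed in duplicate for 48 h to 8 half-log concentrations up to 100 uM in 0.5% DMSO. CYP3A4 mRNA measured by qRT-PCR normalized to ACTB, GAPDH and POLR2A; bidirectional fit versus DMSO.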
# [9] = read-out: DNA damage-inducible transcript 3 (DDIT3), DDIT3 (gene 1649); assay: LTEA_HepaRG_DDIT3: Life Technologies and Expression Analysis (LTEA) Assay for DNA damage-inducible transcript 3 (DDIT3) using HepaRG (AID 2283488)
# Method in brief: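 HepaRG cells, 48 h after plating, exposed 48 h in serum-free induction medium to 8 half-log concentrations up to 100 uM in 0.5% DMSO, in duplicate. DDIT3 mRNA measured by TaqMan qRT-PCR, normalized to ACTB, GAPDH and POLR2A. Fitted bidirectionally against DMSO.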
# [10] = read-out: Pro-epidermal growth factor (Homo sapiens) (UniProt P01133); assay: LTEA_HepaRG_EGF: Life Technologies and Expression Analysis (LTEA) Assay for Epidermal growth factor (EGF) using HepaRG (AID 2283489)
# Method in brief: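 HepaRG, 48 h dosing, 100 uM top, half-log x8, 0.5% DMSO. Readout: TaqMan qRT-PCR (Fluidigm array), housekeeping-normalized. Gain or loss of signal fit vs DMSO.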
# [11] = read-out: Ezrin (EZR), EZR (gene 7430); assay: LTEA_HepaRG_EZR: Life Technologies and Expression Analysis (LTEA) Assay for Ezrin (EZR) using HepaRG (AID 2283491)
# Method in brief: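 Differentiated human HepaRG cells, 48 h after plating, were exposed in serum-free induction medium for 48 hours to eight half-log concentrations up to 100 uM in 0.5% DMSO. EZR mRNA was measured by TaqMan qRT-PCR, normalized to ACTB, GAPDH and POLR2A, and fitted bidirectionally against DMSO.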
# [12] = read-out: Cytochrome P450 3A7 (Homo sapiens) (UniProt P24462); assay: LTEA_HepaRG_CYP3A7: Life Technologies and Expression Analysis (LTEA) Assay for CYP3A7 using HepaRG (AID 2283492)
# Method in brief: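 Human HepaRG liver cells, 48 h post-plating, switched to serum-free induction medium and exposed in duplicate for 48 h. Dosing: 100 uM top, half-log dilutions, 8 points, 0.5% DMSO vehicle. Read-out: CYP3A7 mRNA, gain or loss fitted against DMSO baseline.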
# [13] = read-out: Cytochrome P450 (CYP1A2), CYP1A2 (gene 1544); assay: LTEA_HepaRG_CYP1A2: Life Technologies and Expression Analysis (LTEA) Assay for Cytochrome P450 (CYP1A2) using HepaRG (AID 2283479)
# Method in brief: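 CYP1A2 transcript induction or loss, quantified by Fluidigm qRT-PCR against three housekeeping genes, was fitted bidirectionally against 0.5% DMSO controls. Human HepaRG cells received eight half-log concentrations from 100 uM over 48 h.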
# [14] = read-out: Early growth response protein 1 (EGR1) transcription factor, EGR1 (gene 1958); assay: LTEA_HepaRG_EGR1: Life Technologies and Expression Analysis (LTEA) Assay for Early growth response protein 1 (EGR1) transcription factor using HepaRG (AID 2283490)
# Method in brief: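 Read-out is EGR1 mRNA level by qRT-PCR, normalized to three housekeeping genes and analysed for gain or loss of signal against 0.5% DMSO. Source cells: human HepaRG, treated 48 h at up to 100 uM in half-log dilutions.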
# Sequence of Apoptosis regulator Bcl-2 (Homo sapiens) (P10415 whole entry, looked up): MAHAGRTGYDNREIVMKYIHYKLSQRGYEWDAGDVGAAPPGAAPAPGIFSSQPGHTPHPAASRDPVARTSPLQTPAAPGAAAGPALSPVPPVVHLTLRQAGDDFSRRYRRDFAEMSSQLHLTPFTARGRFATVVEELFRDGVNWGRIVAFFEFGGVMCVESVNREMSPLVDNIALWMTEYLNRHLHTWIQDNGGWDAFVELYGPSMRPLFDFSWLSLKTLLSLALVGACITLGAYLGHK
# Sequence of Cytochrome P450 3A4 (Homo sapiens) (P08684 whole entry, looked up): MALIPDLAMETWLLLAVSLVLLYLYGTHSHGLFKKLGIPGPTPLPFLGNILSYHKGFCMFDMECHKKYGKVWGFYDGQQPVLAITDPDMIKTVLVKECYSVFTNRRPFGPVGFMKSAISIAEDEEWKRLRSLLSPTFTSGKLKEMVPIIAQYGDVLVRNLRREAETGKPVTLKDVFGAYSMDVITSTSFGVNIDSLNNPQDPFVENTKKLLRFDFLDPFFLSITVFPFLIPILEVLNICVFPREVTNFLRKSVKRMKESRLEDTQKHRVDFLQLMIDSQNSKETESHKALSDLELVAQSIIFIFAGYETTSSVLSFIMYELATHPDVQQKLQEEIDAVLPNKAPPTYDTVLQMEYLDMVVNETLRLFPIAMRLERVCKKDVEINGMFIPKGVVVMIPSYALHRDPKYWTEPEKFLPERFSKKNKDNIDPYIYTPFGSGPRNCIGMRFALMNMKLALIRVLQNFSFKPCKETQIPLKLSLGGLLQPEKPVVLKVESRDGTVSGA
# Sequence of Cytochrome P450 3A7 (Homo sapiens) (P24462 whole entry, looked up): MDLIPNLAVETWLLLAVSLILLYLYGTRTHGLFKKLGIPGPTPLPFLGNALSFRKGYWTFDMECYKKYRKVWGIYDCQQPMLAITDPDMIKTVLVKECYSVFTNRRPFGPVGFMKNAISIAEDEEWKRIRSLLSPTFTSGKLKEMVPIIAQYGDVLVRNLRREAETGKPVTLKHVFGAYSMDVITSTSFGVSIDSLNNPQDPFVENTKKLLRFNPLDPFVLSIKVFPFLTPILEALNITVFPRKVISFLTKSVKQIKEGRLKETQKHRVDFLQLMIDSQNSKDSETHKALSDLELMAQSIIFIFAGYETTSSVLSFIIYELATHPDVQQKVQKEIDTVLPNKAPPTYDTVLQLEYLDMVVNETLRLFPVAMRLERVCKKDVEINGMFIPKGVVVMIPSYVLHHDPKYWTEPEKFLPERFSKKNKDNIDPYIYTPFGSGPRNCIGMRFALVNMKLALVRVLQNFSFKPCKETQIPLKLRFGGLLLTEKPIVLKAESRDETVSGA
# Sequence of Cytochrome P450 2C19 (Homo sapiens) (P33261 whole entry, looked up): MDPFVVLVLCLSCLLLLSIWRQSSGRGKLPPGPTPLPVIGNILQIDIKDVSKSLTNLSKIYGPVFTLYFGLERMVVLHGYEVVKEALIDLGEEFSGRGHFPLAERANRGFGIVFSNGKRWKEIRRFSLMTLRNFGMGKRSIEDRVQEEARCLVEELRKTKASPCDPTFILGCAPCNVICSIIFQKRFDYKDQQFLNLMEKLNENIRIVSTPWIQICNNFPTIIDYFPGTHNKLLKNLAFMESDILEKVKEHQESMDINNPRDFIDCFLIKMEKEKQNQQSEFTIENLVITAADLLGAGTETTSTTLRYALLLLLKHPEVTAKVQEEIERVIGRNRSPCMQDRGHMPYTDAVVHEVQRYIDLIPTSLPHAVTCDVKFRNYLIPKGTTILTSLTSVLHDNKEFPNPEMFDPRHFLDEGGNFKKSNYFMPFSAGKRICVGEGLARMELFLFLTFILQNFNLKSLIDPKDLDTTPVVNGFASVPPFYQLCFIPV
smiles,measurement,setting,value
CCCOc1ccc(S(=O)(=O)N2CCN(CC)CC2)cc1-c1nc2c(CC)n(Cc3ccccn3)nc2c(=O)[nH]1,outcome,BCL2L11 (gene 10018),inactive
same,outcome,[1],inactive
same,outcome,[2],inactive
same,outcome,[3],inactive
same,outcome,Caspase-3 (Homo sapiens),inactive
same,outcome,[4],inactive
same,outcome,[5],inactive
same,AC50,[6],5.14 µM (active)
same,AC50,[7],18.2 µM (active)
same,AC50,CYP2C8 (gene 1558),3.5 µM (active)
same,outcome,CYP2C9 (gene 1559),inactive
same,AC50,CYP2E1 (gene 1571),4.54 µM (active)
same,AC50,CYP4A11 (gene 1579),30.9 µM (active)
same,AC50,[8],2.11 µM (active)
same,AC50,[9],69.6 µM (active)
same,outcome,[10],inactive
same,outcome,[11],inactive
same,AC50,[12],1.22 µM (active)
CCCCCCOC(=O)CC(CC(=O)OCCCCCC)(OC(=O)CCC)C(=O)OCCCCCC,outcome,BCL2L11 (gene 10018),inactive
same,outcome,[1],inactive
same,outcome,[2],inactive
same,outcome,[3],inactive
same,outcome,Caspase-3 (Homo sapiens),inactive
same,outcome,[4],inactive
same,outcome,[13],inactive
same,outcome,[5],inactive
same,AC50,[6],12.3 µM (active)
same,outcome,[7],inactive
same,outcome,CYP2C8 (gene 1558),inactive
same,outcome,CYP2C9 (gene 1559),inactive
same,outcome,CYP2E1 (gene 1571),inactive
same,outcome,CYP4A11 (gene 1579),inactive
same,AC50,[8],17.7 µM (active)
same,outcome,[9],inactive
same,outcome,[10],inactive
same,outcome,[14],inactive
same,outcome,[11],inactive
same,outcome,[12],inactive
C[C@]12C=CC(=O)C=C1CC[C@H]1[C@@H]3C[C@@H](O)[C@](O)(C(=O)CO)[C@@]3(C)C[C@H](O)[C@@]12F,outcome,BCL2L11 (gene 10018),inactive
same,outcome,[1],inactive
same,outcome,[2],inactive
same,outcome,[3],inactive
same,outcome,Caspase-3 (Homo sapiens),inactive
same,outcome,[4],inactive
same,AC50,[13],50 µM (active)
same,outcome,[5],inactive
same,outcome,[6],inactive
same,outcome,CYP2C8 (gene 1558),inactive
same,outcome,CYP2C9 (gene 1559),inactive
same,outcome,CYP2E1 (gene 1571),inactive
same,outcome,CYP4A11 (gene 1579),inactive
same,outcome,[8],inactive
same,outcome,[9],inactive
same,outcome,[14],inactive
same,outcome,[11],inactive
same,outcome,[12],inactive
